Screening data as filed in PubChem BioAssay.
Shown are actives, neighbours in structure and some others; about 3.2% of the full set was active somewhere.
AmpC no deterg: AmpC beta-lactamase inhibition without detergent. P00811. AmpC nitrocefin hydrolysis, absorbance 480 nm, 0.0001% Triton. Potency, µM (series often up to 57.1 µM), usual class: inhibitors. actives 0.52% (n = 330,000); note: nearly all actives have a fitted effect of over 20% in size
Target sequence (P00811 whole entry, looked up): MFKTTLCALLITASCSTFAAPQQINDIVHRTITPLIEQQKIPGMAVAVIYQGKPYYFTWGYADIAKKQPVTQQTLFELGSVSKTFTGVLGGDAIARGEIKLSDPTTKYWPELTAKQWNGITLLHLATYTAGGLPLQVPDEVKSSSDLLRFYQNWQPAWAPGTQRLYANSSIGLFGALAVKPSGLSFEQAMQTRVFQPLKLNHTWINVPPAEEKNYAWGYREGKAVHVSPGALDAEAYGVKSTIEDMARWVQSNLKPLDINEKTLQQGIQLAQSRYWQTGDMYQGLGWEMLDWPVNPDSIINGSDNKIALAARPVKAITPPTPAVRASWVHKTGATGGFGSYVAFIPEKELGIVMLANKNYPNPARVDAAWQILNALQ
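20 mM phosphate pH 7.0 + 0.01% (detergent screen) or 0.0001% Triton X-100; 5.3 nM AmpC reagent; cpd preinc 15 min RT; nitrocefin (800 uM stock) to start; A480 q20 s × 4 min; Activity was normalised to no-enzyme and no-compound control wells.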
Sm TGR inh: S. mansoni TGR enzyme inhibition; Q962Y6; purified TGR, DTNB reduction, TNB absorbance 405 nm; Potency, µM (series often up to 114 µM), hits mostly inhibitors; actives 3% (n = 360,000); note: nearly all actives have a fitted effect of over 60% in size
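Kinetic colorimetric format: TGR-catalysed, NADPH-driven DTNB reduction monitored via TNB absorbance. Enzyme dispensed at 20 nM; compound exposure 15 min at room temperature before reaction start.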
RE007 growth inh: less growth of the S. pombe RE007 Vpr strain; S. pombe RE007 Vpr strain, BacTiter-Glo ATP luminescence, 24 h; Potency, µM (series often up to 92.2 µM), hits mostly inhibitors; actives 0.21% (n = 360,000); active = well fitted falling curve with a large enough effect; inconclusive = small, poorly fitted or top-dose-only effect; inactive = no such curve, though single readings can be large or run the other way; note: nearly all actives have a fitted effect of over 50% in size
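Fission yeast RE007 carrying one integrated HIV-1 vpr copy, seeded at OD 0.01 in PMG+AL medium with 23 nL pinned compound. Grown 24 h at 30 degrees; viability read by BacTiter-Glo luminescence after 5 min.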
AmpC inh detg: inhibitors of E. coli AmpC beta-lactamase with detergent | AmpC hydrolysis of nitrocefin, absorbance 480 nm, 0.01% Triton | actives 0.041% (n = 370,000) | AID 485294 | Potency, µM (top dose mostly 114 µM), usual class: inhibitors; note: nearly all actives have a fitted effect of over 25% in size
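20 mM phosphate pH 7.0 + 0.01% (detergent screen) or 0.0001% Triton X-100; 5.3 nM AmpC reagent; cpd preinc 15 min RT; nitrocefin (800 uM stock) to start; A480 q20 s × 4 min; Activity was normalised to no-enzyme and no-compound control wells.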
AMA1-RON2 inh: disrupts binding of P. falciparum AMA1 to RON2; AlphaScreen AMA1-biotinylated RON2 peptide binding; Potency, µM (doses to about 58.2 µM), usual class: inhibitors; actives 0.2% (n = 360,000); AID 720542; note: nearly all actives have a fitted effect of over 45% in size
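AMA1 (3D7) with his tag at 25 nM final met compounds first, then biotinylated RON2 peptide at 25 nM; detection used donor plus acceptor beads, 10 µg/mL apiece, read by AlphaScreen after 30 min at room temperature.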
Numbers stand for hits; – = inactive; ? = inconclusive; · = no result shown; [ ] = dose if it differs, or a comment. Unless noted, calls come from the whole dose curve; as a rule, active = well fitted curve in the direction sought with a large enough effect; inconclusive = small, poorly fitted or top-dose-only effect, or another doubt; inactive = no such curve, though single readings can be large; an effect the other way counts as inactive or inconclusive.

SMILES | AmpC no deterg | Sm TGR inh | RE007 growth inh | AmpC inh detg | AMA1-RON2 inh
Cc1nonc1C(=O)N/N=C/c1ccc([N+](=O)[O-])o1 | –[11.4 µM] | 45µM | – | ? | –
O=C(COC(=O)/C=C/c1cccc([N+](=O)[O-])c1)NCCCN1CCCC1=O | – | – | – | – | –
CCN(Cc1ccncc1)Cc1c(O)ccc2ccccc12 | – | 0.71µM | – | – | –
Cc1ccc(-n2ncc3c(=O)n(Cc4ccccc4C)cnc32)cc1C | · | – | · | – | ·
Cc1ccc(Nc2c(-c3ccc(N(C)C)cc3)nc3ccccn23)cc1 | · | – | · | – | ·
Cn1c(SCc2ccccc2)nnc1C1CCCNC1 (centres undefined) | – | 44.7µM | – | ? | –
CCCCn1c(O)c(/C=C/C=C/C=Nc2ccccc2)sc1=S | ? | 20µM | – | ? | –
NC(=O)N/N=C/c1ccc([N+](=O)[O-])o1 | – | ? | –[18.4 µM] | – | –
COC(=O)c1c(SCC(=O)Nc2cc(C)cc(C)c2)[nH]c2ccccc2c1=O | · | – | · | – | ·
O=C(/C=C/c1cccc([N+](=O)[O-])c1)Nc1cccc(NC(=O)c2ccco2)c1 | 3.2µM | – | – | ? | –
CCOCCCNC(=S)Nc1ccc2nc(N3CCCC3)cc(C)c2c1 | – | 50µM | – | – | –
CCN(CC)C(=O)c1ccc(NC(=O)Nc2ccccc2F)cc1 | – | – | 13µM | – | –
CCCCNc1nc(Oc2ccc(=O)n(C)n2)nc(N(C)C)n1 | · | – | · | – | ·
O=C(/C=C/c1c(Cl)cccc1Cl)n1cccn1 | – | 18µM | – | – | –
O=C(CCl)c1ccc(Cc2ncc(C(F)(F)F)cc2Cl)s1 | – | 8.9µM | – | ? | –
COc1ccc(C2=NO[C@@H]3C(=O)N(c4c(C)cccc4C)C(=O)[C@H]23)cc1OC | – | ? | – | ? | –
O=C(Nc1ccc(Br)cc1)C1CCN(c2ncccn2)CC1 | · | – | · | – | ·
Cc1cc(C)nc(SCC(=O)NCc2ccco2)n1 | – | 56µM | – | – | –
COc1ccc(C(=O)n2nc(-c3ccco3)nc2SC)cc1OC | – | 10µM | – | ? | –
Cc1c(N=C2C=C(Br)C(=O)C(Br)=C2)c(=O)n(-c2ccccc2)n1C | – | 2.8µM | ? | – | ?
CC(=O)c1cccc(NC(=O)c2oc(=O)c3ccccc3c2-c2ccccc2)c1 | · | – | · | – | ·
O=C(CCC1N=C2c3ccccc3N=C(SCc3ccccc3Cl)N2C1=O)NCCc1ccccc1 (centres undefined) | · | – | · | – | ·
COc1ccccc1CN=Cc1[nH]c2ccc(Br)c(Cl)c2c1O | – | 11µM | – | – | –
CCc1ccc(NC(=O)CC2C(=O)N(c3ccc(F)cc3)C(=O)N2Cc2ccc(F)cc2)cc1 (centres undefined) | · | – | · | – | ·
Cc1ccc(C(=O)O/N=C(\N)c2ccccn2)c(Cl)c1 | – | – | 13µM | – | –
SMILES | AmpC no deterg | Sm TGR inh | RE007 growth inh | AmpC inh detg | AMA1-RON2 inh
Cc1ccc(-n2c(=O)c3cccnc3n2CC(=O)Nc2ccc(Br)cc2)cc1C | · | – | · | – | ·
C[N+]1(C)CCC(=C2c3ccccc3CC(=O)c3sccc32)CC1 | – | 28µM | – | – | –
COc1ccc2sc(N(Cc3cccnc3)C(=O)C3CCCCC3)nc2c1 | · | – | · | – | ·
O=C1C=CC(=O)N1c1cccc(-c2ccccc2)c1 | – | 0.71µM | 2.5µM | – | –
Oc1ccccc1Oc1ncc(Br)c(N2CCOCC2)n1 | – | – | – | – | –
Cc1c(CNC(C)CCc2ccccc2)c(C(=O)O)c(C)n1Cc1ccc(F)cc1Cl (centres undefined) | · | – | · | – | ·
Cn1c(SCc2ccc(Cl)cc2)nnc1C1CC1 | – | – | – | – | –
Cc1cccc(CS(=O)(=O)Cc2ccc(C(=O)NCc3cccs3)o2)c1 | – | 35.5µM | – | – | –
N#CC1=C(SCC(=O)Nc2ccc(C(=O)O)cc2)NC(=O)CC1c1ccco1 (centres undefined) | – | 35µM | – | – | –
Cc1ccc(NC(=O)c2cc(S(=O)(=O)N3CCCCC3)c[nH]2)cc1C | 7.1µM | – | – | ? | –
Cc1[nH]c2ccccc2c1C(c1ccccn1)N1CCC(C(N)=O)CC1 (centres undefined) | – | 0.35µM | – | – | –
Cc1[nH][nH]c(=O)c1C(c1ccc(-c2ccc(Cl)c(Cl)c2)o1)c1c(C)[nH][nH]c1=O | – | 40µM | – | – | –
CCN(CC)S(=O)(=O)c1ccc(NC2c3ccccc3C(=O)N2Cc2ccc3c(c2)OCO3)cc1 (centres undefined) | – | – | – | – | –
CCOC(=O)C1CCN(C(=O)c2cc3ccc4ccc(C)[nH]c4c3n2)CC1 | · | – | · | – | ·
CCOC(=O)c1ccc(S(=O)(=O)N2CCN(C(C)=O)CC2)cc1 | – | – | – | – | –
Cc1ccccc1-n1c(-c2csc3ccccc23)n[nH]c1=S | – | – | – | ? | –
COc1ccc(CN2C(=O)[C@@H]3C(c4ccc(F)cc4)=NO[C@@H]3C2=O)cc1 | – | – | – | – | –
COc1ccc(N2CCN(S(=O)(=O)c3ccc4c(c3)CC(C)N4C(C)=O)CC2)cc1 (centres undefined) | · | – | · | – | ·
COc1ccccc1S(=O)Cc1ccc(C(=O)NC2CCCC2)o1 (centres undefined) | – | – | – | – | –
Cc1cc2c3c(c1)C(C)CC(C)(C)N3C(=O)C2=C(C#N)C#N (centres undefined) | – | 4µM | – | – | –
O=C(COc1cccnc1[N+](=O)[O-])c1ccc(Cl)s1 | ? | 2µM | ? | – | –
COn1c2c(c3c4no[n+]([O-])c4ccc31)CCCC2 | – | – | – | – | –
Cc1cccc2sc(N(Cc3cccnc3)C(=O)CCS(=O)(=O)c3ccccc3)nc12 | · | 4.5µM | · | – | ·
Cc1cc(C)cc(NC(=O)CCc2ccc(C)o2)c1 | – | – | – | ? | –
O=c1cc(-c2ccccc2)n2c(SCc3ccccc3Cl)nnc2[nH]1 | · | – | · | – | ·
SMILES | AmpC no deterg | Sm TGR inh | RE007 growth inh | AmpC inh detg | AMA1-RON2 inh
Cc1ccc(Nc2nc(N)nc(CCl)n2)cc1 | – | 11.2µM | – | – | –
O=C(Oc1cccc2cccnc12)c1ccco1 | – | – | 28.2µM | – | –
CCOC(=O)c1c(Nc2ccc(C)cc2)nnc(-c2ccccc2)c1-c1ccccc1 | · | – | · | – | ·
CN(C)c1cccc2c1c(NS(=O)(=O)c1cn(C)cn1)nn2C | – | 50µM | – | – | –
Cc1ccc(N(C)C(=O)N2CCN(c3ccccn3)CC2)cc1 | 10µM | – | – | ? | –
CSc1ccc(CCNC(=O)C(C)n2c(C)c3cnn(-c4ccccc4)c(=O)c3c2C)cc1 (centres undefined) | · | – | · | – | ·
